Where “and” joins values, the source holds several entries; their conditions need not be identical. Equal entries are not always repeated. Results filed as inconclusive are left out. Entries that show only a call come without a potency. Values without a mark were called inactive. Calls of active or inactive are those of the source. Calls come from the whole dose curve; as a rule, active = well fitted curve in the direction sought with a large enough effect in the repeat runs; inconclusive = weak or mixed curves; inactive = no such curve, though single readings can be large; an effect the other way counts as inactive or inconclusive.
Tested on: not listed separately
Assay: qHTS assay to identify small molecule antagonists of the constitutive androstane receptor (CAR) signaling pathway - cell viability counter screen (AID 1224837); note: nearly all actives have a fitted effect of over 45% in size; note: potency is the fitted concentration of half-maximal effect
Conditions: HepG2-CYP2B6-hCAR viability, CellTiter-Fluor, 23 h, co-treated with 50 nM CITCO; series mostly up to 92.4 µM
Method in brief: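 To flag cytotoxic false antagonists, HepG2 hCAR/CYP2B6-2.2kb cells were treated 23 hr with 15-concentration compound series and 50 nM CITCO at 37 C/5% CO2; CellTiter-Fluor fluorescence was the measured end point.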
With `OC(CCN1CCCCC1)(c1ccccc1)C1CC2C=CC1C2` (stereo unspecified) the Potency was “inactive”. With `CC(=O)OCC(=O)[C@@]1(O)CC[C@H]2[C@@H]3CCC4=CC(=O)CC[C@]4(C)[C@H]3C(=O)C[C@@]21C` the Potency was “inactive”. For `CC(C)(c1ccc(O)cc1)c1ccc(O)cc1`, the Potency was “inactive”. For `CCCN(CCC)CCc1cccc2c1CC(=O)N2`, the Potency was “inactive”. With `Cc1ccc(=O)n(-c2ccccc2)c1` the Potency was “inactive”. With `CCCCCCCCCCCC` the Potency was “inactive”. In the case of `c1ccc([C@H]2CN3CCSC3=N2)cc1`, the Potency is reported as “inactive”. For `c1cnc(N2CCN(Cc3ccc4c(c3)OCO4)CC2)nc1`, the Potency was “inactive”. For `COC(=O)c1c(Cl)c(Cl)c(C(=O)OC)c(Cl)c1Cl`, the Potency was “inactive”. `C[C@](N)(Cc1ccc(O)cc1)C(=O)O` gave an activity change, negative = cytotoxicity of 2.5% [at 8.39 µM]. Molecule `N[C@H](C(=O)O)c1ccc(O)cc1` has an activity change, negative = cytotoxicity of 4.98% [at 19 µM]. With `CCn1ccnc1CC1COc2ccccc2O1` (stereo unspecified) the Potency was “inactive”. In the case of `Brc1c(NC2=NCCN2)ccc2nccnc12`, the Potency is reported as “inactive”. With `CCN1CCC[C@H]1CNC(=O)c1cc(S(N)(=O)=O)ccc1OC` the Potency was “inactive”. With `NC(CSCC(=O)O)C(=O)O` (stereo unspecified) the Potency was “inactive”. In the case of `COC(=O)C1=C(C)NC(C)=C(C(=O)OC)C1c1ccccc1[N+](=O)[O-]`, the Potency is reported as “inactive”. For `CO[Si](CCCOCC1CO1)(OC)OC` (stereo unspecified), the Potency was “inactive”. In the case of `CCn1nc(C(=O)O)c(=O)c2cc3c(cc21)OCO3`, the Potency is reported as “inactive”. With `COC(=O)[C@@H](N)Cc1ccc(O)c(O)c1` the Potency was “inactive”. With `C[C@H](NC(CCc1ccccc1)C(=O)O)C(=O)N1CCC[C@H]1C(=O)O` (stereo partly specified) the Potency was “inactive”. With `CC(C)NCC(O)c1ccc(NS(C)(=O)=O)cc1` (stereo unspecified) the Potency was “inactive”. In the case of `O=C(CCCN1CCC(O)(c2cccc(C(F)(F)F)c2)CC1)c1ccc(F)cc1`, the Potency is reported as “inactive”. In the case of `CN(C)CCCN1c2ccccc2CCc2ccc(Cl)cc21`, the Potency is reported as 48.6 µM (active). With `CCO/C([O-])=N/c1c[n+](N2CCOCC2)no1` the Potency was “inactive”. Molecule `O=C(O)CN(CCOCCOCCN(CC(=O)O)CC(=O)O)CC(=O)O` has an activity change, negative = cytotoxicity of 4% [at 0.349 µM]. In the case of `Cc1cccc(C)c1NC(=O)C(C)N` (stereo unspecified), the Potency is reported as “inactive”. In the case of `CCN1CCC[C@H]1CNC(=O)c1c(O)c(Cl)cc(Cl)c1OC`, the Potency is reported as “inactive”. For `CCOC(=O)Nc1ccc(NCc2ccc(F)cc2)nc1N`, the Potency was “inactive”. With `CC(C(=O)O)c1ccc(CC2CCCC2=O)cc1` (stereo unspecified) the Potency was “inactive”. For `COCCc1ccc(OCC(O)CNC(C)C)cc1` (stereo unspecified), the Potency was “inactive”. In the case of `Nc1nc2c(ncn2COC(CO)CO)c(=O)[nH]1`, the Potency is reported as “inactive”. With `CC(C[N+](C)(C)C)OC(N)=O` (stereo unspecified) the Potency was “inactive”. For `Nc1c2c(nc3ccccc13)CCCC2O` (stereo unspecified), the Potency was “inactive”. With `Cc1[nH]c(=O)c(C#N)cc1-c1ccc2nccn2c1` the Potency was “inactive”.

Target: Nuclear receptor subfamily 1 group I member 3 (Homo sapiens) (UniProt Q14994)
Sequence (Q14994 whole entry, looked up): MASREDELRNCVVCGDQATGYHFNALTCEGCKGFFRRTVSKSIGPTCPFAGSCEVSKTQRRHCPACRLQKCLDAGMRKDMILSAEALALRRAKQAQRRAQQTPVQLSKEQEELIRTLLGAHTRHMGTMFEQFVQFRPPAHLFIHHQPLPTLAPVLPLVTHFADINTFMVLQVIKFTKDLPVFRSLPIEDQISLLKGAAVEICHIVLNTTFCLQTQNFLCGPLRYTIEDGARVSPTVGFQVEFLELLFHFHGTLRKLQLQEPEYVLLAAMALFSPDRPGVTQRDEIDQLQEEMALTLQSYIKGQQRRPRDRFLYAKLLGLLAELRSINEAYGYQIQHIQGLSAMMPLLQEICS
Assay: qHTS assay to identify small molecule antagonists of the constitutive androstane receptor (CAR) signaling pathway (AID 1224838);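 note: HepG2 cells stably expressing hCAR with CYP2B6 luciferase reporter stimulated by CITCO; nearly all actives have a fitted effect of over 40% in size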
Conditions: HepG2-CYP2B6-hCAR luciferase, CITCO-stimulated, 24 h; series mostly up to 92.4 µM
Method in brief: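 Human hepatoma HepG2 cells expressing hCAR and a CYP2B6 promoter (2.2 kb) luciferase construct; compound titration (15 points) with 50 nM CITCO final, 24 h at 37 C/5% CO2; luminescence via ONE-Glo after 30 min at room temperature.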
In the case of `OC(CCN1CCCCC1)(c1ccccc1)C1CC2C=CC1C2` (stereo unspecified), the Potency is reported as “inactive”. In the case of `CC(C)(c1ccc(O)cc1)c1ccc(O)cc1`, the Potency is reported as “inactive”. In the case of `CCCN(CCC)CCc1cccc2c1CC(=O)N2`, the Potency is reported as “inactive”. For `Cc1ccc(=O)n(-c2ccccc2)c1`, the Potency was “inactive”. For `CCCCCCCCCCCC`, the Potency was “inactive”. For `c1ccc([C@H]2CN3CCSC3=N2)cc1`, the Potency was “inactive”. In the case of `c1cnc(N2CCN(Cc3ccc4c(c3)OCO4)CC2)nc1`, the Potency is reported as “inactive”. `N[C@H](C(=O)O)c1ccc(O)cc1` showed an activity, negative = inhibition of -5.61% [at 19 µM]. In the case of `CCn1ccnc1CC1COc2ccccc2O1` (stereo unspecified), the Potency is reported as “inactive”. For `Brc1c(NC2=NCCN2)ccc2nccnc12`, the Potency was “inactive”. For `CCN1CCC[C@H]1CNC(=O)c1cc(S(N)(=O)=O)ccc1OC`, the Potency was “inactive”. With `NC(CSCC(=O)O)C(=O)O` (stereo unspecified) the Potency was “inactive”. With `CO[Si](CCCOCC1CO1)(OC)OC` (stereo unspecified) the Potency was “inactive”. With `CCn1nc(C(=O)O)c(=O)c2cc3c(cc21)OCO3` the Potency was “inactive”. In the case of `CC(C)NCC(O)c1ccc(NS(C)(=O)=O)cc1` (stereo unspecified), the Potency is reported as “inactive”. With `O=C(CCCN1CCC(O)(c2cccc(C(F)(F)F)c2)CC1)c1ccc(F)cc1` the Potency was “inactive”. With `Cc1cccc(C)c1NC(=O)C(C)N` (stereo unspecified) the Potency was “inactive”. With `CCN1CCC[C@H]1CNC(=O)c1c(O)c(Cl)cc(Cl)c1OC` the Potency was “inactive”. With `CCOC(=O)Nc1ccc(NCc2ccc(F)cc2)nc1N` the Potency was “inactive”. For `CC(C(=O)O)c1ccc(CC2CCCC2=O)cc1` (stereo unspecified), the Potency was “inactive”. With `COCCc1ccc(OCC(O)CNC(C)C)cc1` (stereo unspecified) the Potency was “inactive”. For `Nc1nc2c(ncn2COC(CO)CO)c(=O)[nH]1`, the Potency was “inactive”. For `CC(C[N+](C)(C)C)OC(N)=O` (stereo unspecified), the Potency was “inactive”. In the case of `Nc1c2c(nc3ccccc13)CCCC2O` (stereo unspecified), the Potency is reported as “inactive”. With `Cc1[nH]c(=O)c(C#N)cc1-c1ccc2nccn2c1` the Potency was “inactive”.

Target: Nuclear receptor subfamily 1 group I member 3 (Homo sapiens) (UniProt Q14994)
Assay: qHTS assay to identify small molecule agonists of the constitutive androstane receptor (CAR) signaling pathway (AID 1224839); note: nearly all actives have a fitted effect of over 15% in size; note: potency is the fitted concentration of half-maximal effect;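 for activation: HepG2 cells stably carrying human CAR and a CYP2B6 luciferase reporter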
Conditions: HepG2 hCAR CYP2B6-luciferase, agonist mode, 24 h; series mostly up to 92.4 µM
Method in brief: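 Double-stable HepG2 cells (hCAR, CYP2B6-2.2kb) seeded 4 h before compound addition. Exposure 24 h with 0.75 uM PK11195 final. Luciferase detected by ONE-Glo.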
With `OC(CCN1CCCCC1)(c1ccccc1)C1CC2C=CC1C2` (stereo unspecified) the Potency was “inactive”. In the case of `CC(C)(c1ccc(O)cc1)c1ccc(O)cc1`, the Potency is reported as 30.3 µM (active) and 11.1 µM (active). For `CCCN(CCC)CCc1cccc2c1CC(=O)N2`, the Potency was “inactive”. With `Cc1ccc(=O)n(-c2ccccc2)c1` the Potency was “inactive”. In the case of `CCCCCCCCCCCC`, the Potency is reported as “inactive”. In the case of `c1ccc([C@H]2CN3CCSC3=N2)cc1`, the Potency is reported as “inactive”. With `c1cnc(N2CCN(Cc3ccc4c(c3)OCO4)CC2)nc1` the Potency was “inactive”. In the case of `COC(=O)c1c(Cl)c(Cl)c(C(=O)OC)c(Cl)c1Cl`, the Potency is reported as 54.5 µM (active) and 8.63 µM (active). With `N[C@H](C(=O)O)c1ccc(O)cc1` the activation was -0.259% [at 19 µM]. In the case of `CCn1ccnc1CC1COc2ccccc2O1` (stereo unspecified), the Potency is reported as “inactive”. In the case of `Brc1c(NC2=NCCN2)ccc2nccnc12`, the Potency is reported as “inactive”. With `CCN1CCC[C@H]1CNC(=O)c1cc(S(N)(=O)=O)ccc1OC` the Potency was “inactive”. In the case of `NC(CSCC(=O)O)C(=O)O` (stereo unspecified), the Potency is reported as “inactive”. In the case of `CO[Si](CCCOCC1CO1)(OC)OC` (stereo unspecified), the Potency is reported as “inactive”. With `C[C@H](NC(CCc1ccccc1)C(=O)O)C(=O)N1CCC[C@H]1C(=O)O` (stereo partly specified) the Potency was “inactive”. In the case of `CC(C)NCC(O)c1ccc(NS(C)(=O)=O)cc1` (stereo unspecified), the Potency is reported as “inactive”. For `O=C(CCCN1CCC(O)(c2cccc(C(F)(F)F)c2)CC1)c1ccc(F)cc1`, the Potency was “inactive”. For `CN(C)CCCN1c2ccccc2CCc2ccc(Cl)cc21`, the Potency was “inactive”. In the case of `Cc1cccc(C)c1NC(=O)C(C)N` (stereo unspecified), the Potency is reported as “inactive”. For `CCN1CCC[C@H]1CNC(=O)c1c(O)c(Cl)cc(Cl)c1OC`, the Potency was “inactive”. In the case of `CCOC(=O)Nc1ccc(NCc2ccc(F)cc2)nc1N`, the Potency is reported as “inactive”. In the case of `CC(C(=O)O)c1ccc(CC2CCCC2=O)cc1` (stereo unspecified), the Potency is reported as “inactive”. With `COCCc1ccc(OCC(O)CNC(C)C)cc1` (stereo unspecified) the Potency was “inactive”. In the case of `Nc1nc2c(ncn2COC(CO)CO)c(=O)[nH]1`, the Potency is reported as “inactive”. With `CC(C[N+](C)(C)C)OC(N)=O` (stereo unspecified) the Potency was “inactive”. In the case of `Nc1c2c(nc3ccccc13)CCCC2O` (stereo unspecified), the Potency is reported as “inactive”. In the case of `Cc1[nH]c(=O)c(C#N)cc1-c1ccc2nccn2c1`, the Potency is reported as “inactive”.

Source: PubChem BioAssay (Tox21)
